Experimental data: the supplement of paper PMC6555819

Tests used:
Assay in all cases: PBM binding z-score (relative to random genomic background probes); higher = stronger binding; sequences stand for … in GC…GCGATTGACAGCGTAGAATGAAGG
[1] = test system: PPARg:RXRa DBDmut IVT, anti-RXR (DBD mutation: RXRa K156A/R161A, NR concentration 270 nM, RXRa partner concentration 90 nM)
Summary of the method: (§1)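 Custom Agilent 4×180K protein-binding microarrays carried double-stranded probes, each with a 34-nt variable region. These regions held direct-repeat seeds, single-nucleotide variants, half-site ablations and random human genomic background sequences. Ligand-free nuclear receptor dimers were incubated on the arrays for 1 h, antibodies against each partner (one per run) detected binding, and scanned fluorescence was regression-normalized. Binding z-scores take the random background probes as reference.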

[2] = test system: PPARg:RXRa IVT, anti-PPARg (NR concentration 270 nM, RXRa partner concentration 90 nM)
Summary of the method: as §1

[3] = test system: PPARg DBDmut:RXRa IVT, anti-PPARg (DBD mutation: PPARg1 K132A/R137A, NR concentration 270 nM, RXRa partner concentration 90 nM)
Summary of the method: as §1

[4] = test system: PPARg DBDmut IVT, anti-PPARg (DBD mutation: PPARg1 K132A/R137A, NR concentration 270 nM)
Summary of the method: as §1

[5] = test system: PPARg homodimer (NR concentration 180 nM)
Summary of the method: as §1

[6] = test system: PXR:RXRa (NR concentration 270 nM, RXRa partner concentration 90 nM)
Summary of the method: as §1

[7] = test system: PXR homodimer (NR concentration 270 nM)
Summary of the method: as §1

[8] = test system: RARa:RXR (NR concentration 270 nM, RXRa partner concentration 90 nM)
Summary of the method: as §1

[9] = test system: RARa homodimer (NR concentration 270 nM)
Summary of the method: as §1

[10] = test system: RARb:RXRa (NR concentration 270 nM, RXRa partner concentration 90 nM)
Summary of the method: as §1

Row | Sequence | PBM binding z-score [1] | PBM binding z-score [2] | PBM binding z-score [3] | PBM binding z-score [4] | PBM binding z-score [5] | PBM binding z-score [6] | PBM binding z-score [7] | PBM binding z-score [8] | PBM binding z-score [9] | PBM binding z-score [10]
1 | GGAACGAGGGCAAATTGATAGCAGAGTTTGATGG | 3.46 | 2.68 | 0.618 | -0.23 | 0.358 | 0.625 | 0.703 | 0.402 | -0.436 | 2.23
2 | AGAACGAGGGCAATGAGTTGATAGCTCGGGTGGC | 3.68 | 2.41 | 0.337 | -0.763 | -0.195 | 1.36 | 5.33 | 0.0914 | -0.796 | 2.08
3 | TCTGCTAGGTCAACGATGGCCAGCTAATCTGCTA | 4.07 | 4.02 | 0.274 | -0.0746 | 0.165 | 0.871 | -1.29 | 1.9 | -0.648 | 3.94
4 | CAAACTAGGTCACGAAAGGTCAGAGTCGAATGAC | 8.85 | 9.13 | 3.21 | 1.91 | 7.35 | 6.33 | 1.71 | 6.97 | 5.45 | 5.39
5 | TCATATAGGAAAAAGGTGAAAGTCGGTGTGGTAA | 2.92 | 1.79 | 1.1 | 0.104 | 1.49 | 0.859 | 0.327 | 1.63 | 1.43 | 1.57
6 | CGAACGAGGGCATGAGTTGCTAGCAAATGCCGAT | 3.04 | 1.87 | -0.188 | -0.705 | -0.0181 | 0.336 | -0.327 | 0.293 | -0.816 | 1.82
7 | CGAACTAGGTCATCCGGGACAGTGAATACATTGA | 8.35 | 8.45 | 3.68 | 1.68 | 1.84 | 1.8 | 0.618 | 2.4 | 0.0887 | 4.09
8 | CCTGCTAGGTGATGGTCAGCTAATCTACAGTATG | 1.57 | 1.13 | -1.09 | -0.973 | -0.218 | -0.725 | -0.701 | -0.72 | -0.885 | 0.079
9 | TCTTGTAGATCAATATAGGTTAAGAAAGTGCGCT | 2.95 | 2.98 | 1.55 | 1.13 | 0.797 | 1.67 | 0.304 | 1.4 | 1.22 | 0.676
10 | CGAACTAGGTCATTGACAGTACAGTGAATAGTAA | 7.66 | 8.48 | 3.53 | 2.28 | 1.89 | 1.64 | 0.291 | 2.03 | 0.0313 | 3.67
11 | CGTCTAAGTTCAACTAAGGTAACGTAAAGCACGC | 0.256 | 0.683 | 0.378 | 0.759 | 1.95 | 5.04 | 4.82 | 3.08 | 1.48 | 4
12 | ATCTCTAGGTAAAGTTCAGTGCAAGATCGATAGA | 2.92 | 2.81 | 0.415 | 1.22 | 2.51 | 2.32 | 1.67 | 1.49 | 1.38 | 2.78
13 | CCTCGGAGGACAAGAGGAGGTCAGAGCTGCCAGA | -0.0535 | 0.408 | -0.899 | -1.36 | 0.986 | 1.71 | -0.0509 | 1.94 | 0.29 | 2.54
14 | CCTTCTAGGTCATGGTCAGCTAATCTACAGTATG | 7.22 | 6.72 | 1.58 | 1.21 | 2.24 | 1.7 | 0.327 | 2.63 | 1.36 | 4.08
15 | ACGATTAGTTGAGACGAGGGCAACCGATAGGTTG | -0.118 | 0.112 | 0.232 | -0.573 | 0.155 | 1.11 | 0.466 | 0.874 | 0.365 | 0.555
16 | ACTATTATTTGACTTAGGGCAACCGATACGACGC | 0.814 | 0.633 | 1.79 | 2.46 | 2.16 | 0.502 | 1.69 | 0.728 | 3.4 | 1.21
17 | CCGACTGGGGCAGAAAGGTTACCGTACCATCCGG | 1.72 | 2.39 | -1.2 | -1.01 | 0.541 | 1.02 | -0.429 | 1.79 | -0.282 | 1.84
18 | CCTAGTTGGTCAAGGTGACACACGCTATAGGTAC | 1.63 | 3.11 | 0.179 | 0.257 | 1.46 | 0.478 | 0.557 | 1.28 | 1.57 | 1.86
19 | ACAGACAGGTGAGTGAAGGTACCTCAGCTGGACG | 0.368 | 0.143 | -0.279 | -0.459 | -0.919 | -0.854 | -0.592 | -0.657 | -1.02 | 0.213

Row | Sequence | PBM binding z-score [1] | PBM binding z-score [2] | PBM binding z-score [3] | PBM binding z-score [4] | PBM binding z-score [5] | PBM binding z-score [6] | PBM binding z-score [7] | PBM binding z-score [8] | PBM binding z-score [9] | PBM binding z-score [10]
20 | TAGCCTAGGTCATGCGGGCCAGTATTGTGTCGGC | 1.92 | 3.17 | -0.152 | -1.19 | 0.001 | 1.34 | -0.847 | 1.82 | -1.27 | 3.69
21 | ACAGACAGGCGATGAAGGTAACTCAGGCTATCAT | -0.645 | -0.444 | -0.214 | 0.247 | 0.743 | -0.467 | 0.0486 | -0.431 | -0.0743 | -0.249
22 | TGAATGAGGTTAGAAGATCAGGGAACGTTGCAAA | 0.481 | 1.07 | 0.215 | 0.423 | 0.0749 | 0.145 | -0.0637 | 0.485 | 0.14 | 0.954
23 | TCTCGTTGGTCACGGAGGTCACACACGACGGGTA | 1.58 | 3.31 | 0.735 | 1.33 | 2.82 | 4.37 | 0.995 | 4.41 | 1.01 | 4.02
24 | TCTTGTAGATCAAGCAGTTTAAGAAAGCCTGAGT | 1.32 | 0.194 | 0.902 | -0.105 | -0.414 | 0.133 | -0.14 | 0.0935 | -0.0919 | -0.137
25 | ATATGTAGGTTAGCTGGGGTCATGCAGACTAGGC | 6.73 | 6.58 | 3.11 | 1.46 | 3.23 | 6.14 | 2.18 | 5.87 | 1.4 | 3.44
26 | ATATGTAGGTTACATCCGGGTCATTTAGGCTATG | 7.42 | 7.5 | 4.18 | 3.77 | 3.45 | 3.45 | 1.06 | 3.55 | 0.824 | 2.16
27 | CGTCGAAGGTCAGCAGGTCAGTGAAAGCGACGTG | 2.98 | 3.25 | -0.047 | -1.4 | 4.2 | 3.44 | 0.233 | 4.8 | 1.59 | 5.24
28 | CCTAGAAGGCCAATCTGGGTCACTCAAGGCTTGA | 3.74 | 4.78 | -0.238 | -1.07 | 1.21 | 1.86 | -0.344 | 2.12 | 0.185 | 2.4
29 | TTACCAAGGTGAGCTGAGGTAGTTGATCCAACTC | 0.816 | 1.21 | 0.143 | -0.469 | -1.15 | 0.018 | -0.878 | 1.14 | -0.894 | 0.883
30 | TCTACCAGGCCAGAGGGTCACTCAAGAGGTACGG | 1.61 | 1.75 | -0.383 | -0.224 | 1.12 | 1.82 | -0.126 | 2.67 | 0.116 | 2.51
31 | TGTGCTAGGTCAGTTGGTCAGCTAACGAGCTGCC | 1.29 | 3.02 | -0.307 | 0.199 | 0.18 | 0.0475 | -0.625 | 0.36 | -0.296 | 3.26
32 | TCTATTAGCTGATTAGGGCAACCGAAACAGCGGA | 1.49 | 1.49 | 0.731 | 0.319 | -0.183 | -0.0443 | -0.871 | 0.252 | -0.337 | 0.444
33 | TTACCAAGGTGAAGGTCGTCGATCCCTCTGTAGA | 1.94 | 3.33 | 0.0568 | 0.108 | 0.887 | 1.24 | -0.288 | 1.64 | -0.604 | 2.36
34 | ATCTATAGGTAACAAGTTCAGTGAAAGAGAGGAC | 2.14 | 1.83 | 1.5 | 1.51 | 1.15 | 1.72 | 1.68 | 1.74 | 1.48 | 1.72
35 | ACATACAGGTGAGTGAAGGTAACTCAGCTGGACG | 2.31 | 2.03 | 0.417 | 0.188 | 0.393 | 0.304 | -0.247 | 0.687 | -0.0591 | 0.763
36 | CCGTGTAGGTTATGGGGCATTCAGGCAACGGTGA | 2.12 | 2.67 | -1.11 | -0.904 | 1.42 | 0.0818 | -0.178 | 0.761 | 0.31 | 1.33
37 | GGAACGAAGGCAAGTTGATAGCAGAGTTTGATGG | -0.11 | -0.659 | 0.0164 | -0.632 | -0.995 | -0.665 | -0.247 | -0.931 | -0.746 | -0.503
